Sampled rows, rich in hits. Any-hit rate of the full collection: about 2.4%.
ANO1 block = TMEM16A chloride channel inhibitors, primary screen, cell-based, HTS; normalized B-score (activity score, 25-100; higher = stronger inhibition) at 10 µM; AID 588511, 2011; hit rate 1.2% among 310,000; HEK293 TMEM16A/YFP iodide influx fluorescence, ionomycin;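 active = ratio plate-corrected score three or more library SD toward inhibition, starting fluorescence score within five deviations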;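 note: score derived from kinetic fluorescence span divided by baseline fluorescence per well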
CHT allo act = CHT positive allosteric modulators, primary screen, cell-based, membrane potential dye, choline EC20 | B-score at 10 µM | CHT-expressing cells; hits give high values; LV-AA mutant CHT in HEK293 cells | High affinity choline transporter 1 (Homo sapiens), Q9GZV3 | hit rate 0.49% among 310,000;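 active = initial fluorescence not abnormally high and integrated response B-score, plate-corrected, over 3 SD above library mean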
TMEM16A act = TMEM16A chloride channel activators or potentiators, primary screen, cell-based, HTS. Anoctamin-1 (Mus musculus), Q8BHY3. HEK293 TMEM16A/YFP-H148Q/I152L, iodide quench fluorescence; hits give low values. B-score at 10 µM. hit rate 0.3% among 340,000. AID 623877, 2012;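 active = fluorescence-ratio B-score plate-corrected deviation score at least 3 library SD below zero, with starting fluorescence score within 5 deviations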;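 note: channel opened by trigger with iodide after compound preincubation; score built on the fluorescence ratio of max minus min over baseline; more negative score means more quench and so TMEM16A activation or potentiation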
CHT inh = inhibitors of human choline transporter CHT; High affinity choline transporter 1 (Homo sapiens), Q9GZV3; CHT-expressing cells, membrane potential dye, choline response; hits give low values; B-score at 10 µM; hit rate 0.86% among 310,000;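 active = B-score over 3 SD under the library average, and starting fluorescence ratio not unusually high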;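 note: choline stimulus applied at its EC90 after an EC20 pre-addition; B-score computed on integrated fluorescence ratio after choline addition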
CHT block conf = CHT inhibitors, confirmation, cell-based, membrane potential dye, duplicate. shares compounds with CHT inh. CHT-expressing cells, choline membrane potential dye; LV-to-AA substituted CHT, HEK293 cells. CHT activity remaining % of control (hits give low values), % at 10 µM. hit rate 70% among 2,400;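 active = choline transporter activity left, mean of duplicates at 10 µM, below buffer-only control mean minus 3 SD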;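 note: depolarization triggered by choline at its EC90 following an EC20 pre-addition; 0% = hemicholinium-3 full block and 100% = buffer-only control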
HEK293 MPD ctr = membrane potential effects in parental HEK293, counter-screen for CHT inhibitor project, cell-based, membrane potential dye. shares compounds with CHT inh. choline response; active = decrease or increase beyond buffer ±3SD. membrane potential ratio readout (active if shifted either direction beyond buffer ±3SD; no single direction) at 10 µM. hit rate 4% among 2,400;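 note: parental cells lack the transporter so any hit is non-specific; ratio is peak minus trough fluorescence over baseline after EC90 choline challenge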
* marks the source's active call; other numbers are inactive results; i = inactive; . = no result given.

SMILES | ANO1 block | CHT allo act | TMEM16A act | CHT inh | CHT block conf | HEK293 MPD ctr
CCCC(=O)Nc1nc2c(c(=O)[nH]1)CCCC2 | i | i | i | i | . | .
CCN(CC)c1ccc(C=Nc2ccc(C)cc2)c(O)c1 | i | i | i | i | . | .
O=C(NC(=S)NC1CCSC1=O)c1cccc([N+](=O)[O-])c1 (stereo not given) | i | i | i | i | . | .
CCc1cc2c(NCc3ccco3)ncnc2s1 | i | i | i | -6.6* | 50%* | i
CC1CC(C)CN(C2CCCCC2NS(=O)(=O)c2ccc(Cl)cc2)C1 (stereo not given) | i | i | i | i | . | .
CCOC(=O)c1c(NC(=S)Nc2ccccc2)sc2c1CCN(CCc1ccccc1)C2 | i | i | . | i | . | .
COc1ccc(OC)c(CN2CCN(C(=O)c3cccc(S(=O)(=O)Nc4ccc(C)cc4)c3)CC2)c1 | i | i | i | i | . | .
CC(C)c1ccc(NC(=O)CSc2nc(=O)n(CCCN3CCOCC3)c3c2CCC3)cc1 | i | i | i | -4.9* | 38%* | i
Cc1cc(C(=O)CSc2n[nH]c(N)n2)c(C)n1-c1ccc(F)cc1 | i | i | i | -8.2* | 71%* | i
Cc1cc2ccccn2c1C(=O)c1ccc(C#N)cc1 | i | i | i | i | . | .
Cc1ccc(Nc2nc(-c3ccccc3)cs2)nc1 | i | i | i | i | . | .
COCCNC(=S)N1CCN(c2nc(-c3ccc(Cl)cc3)cs2)CC1 | i | i | i | -7.5* | i | i
C=CCn1c(SCC(=O)NC(=O)NC2CCCC2)nnc1C1CCCCC1 | i | i | i | -5* | 68%* | i
CN(CCC#N)C(=O)CC(Cc1ccccc1)C1CCOC(C)(C)C1 (stereo not given) | i | i | i | -6* | i | i
C=CCNc1nc(-c2c(C)nc3sccn23)cs1 | i | i | i | i | . | .
COc1cc(CCCN2C(=O)C(=O)NC[C@H]2Cc2cccc3ccccc23)cc(OC)c1OC | i | i | i | -5.1* | 45%* | i
CCOC(=O)N1CCN(C(=O)c2ccc(Cn3c(=S)[nH]c4ccc(Br)cc4c3=O)cc2)CC1 | 100* | i | i | i | . | .
Cc1nnc(SCC(=O)NCc2ccco2)n1-c1ccccc1 | i | i | i | i | . | .
O=[N+]([O-])c1ccc(N2CCCCC2)nc1 | i | i | i | -5.8* | 60%* | i
Cc1cccc(C(=O)NNC(=S)NC(=O)c2ccccc2)c1 | 100* | i | i | -7.4* | 41%* | i
C=CCNC(=O)/C(=C\c1ccc([N+](=O)[O-])cc1)NC(C)=O | i | i | i | -7.6* | i | i
CCc1nc(NCc2ccccn2)c2oc3ccccc3c2n1 | i | i | i | i | 56%* | i
CC(=O)Nc1cc(NC(C)=O)cc(C(=O)OC(C)C(=O)Nc2ccc(S(=O)(=O)N3CCCC3)cc2)c1 (stereo not given) | i | i | i | -5* | 45%* | i
O=C1C(=O)N(c2ccccn2)C(c2ccc(Br)cc2)/C1=C(/O)c1ccc(Br)cc1 (stereo not given) | i | i | i | i | . | .
Cc1nnc(SCCn2c(N3CCC(Cc4ccccc4)CC3)nc3c2c(=O)[nH]c(=O)n3C)s1 | i | i | . | i | . | .
Cc1ccccc1N1CCN(C2CCCN(C(=O)c3ccnn3C)C2)CC1 (stereo not given) | i | i | i | i | . | .
Oc1c(Br)cc(Br)cc1C=Nc1ccc2[nH]ncc2c1 | i | i | i | -5.6* | 65%* | i
COc1ccc(C(=O)C2CCCN(Cc3cccn3-c3ccccn3)C2)c(OC)c1 (stereo not given) | i | i | i | i | . | .
